This is one part of a sample in which hits are shown more often than they occur.
Sfp PPTase inh = inhibitors of Bacillus subtilis Sfp phosphopantetheinyl transferase | Biochemical Sfp PPTase activity, qHTS | Potency, µM, most hits filed as inhibitors | 310,000 tested, 3.5% active;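 also: the enzyme is Sfp with the accession as filed and its product quenches rhodamine fluorescence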
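Compounds were incubated with enzyme (final 15 nM) for 15 min at room temperature before substrate addition started the reaction. Fluorescence at 525 nm excitation, 598 nm emission was recorded immediately and after 30 minutes.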
GRP78 ERSR act = ER stress response induction in glioma | U87-MG GRP78 promoter luciferase reporter, 16 h | Potency, µM, hits mostly activators | 420,000 tested, 0.02% active | AID 602332; also: series mostly up to about 76 µM; nearly all actives have a fitted effect of over 35% in size
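ERSR induction read as luciferase luminescence (Bright-Glo, 10 min at room temperature) in stably transfected human U87-MG glioma cells exposed to compounds for 16 h, using GRP78 as sensor.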
G9a inh = G9a (human) methyltransferase inhibition; G9a H3K9 monomethylation, AlphaScreen, 2 h; Potency, µM (doses to about 102 µM), hits mostly inhibitors; Q96KQ7; 350,000 tested, 8.8% active; also: nearly all actives have a fitted effect of over 75% in size
Target sequence (Q96KQ7 913-1193 limits assumed): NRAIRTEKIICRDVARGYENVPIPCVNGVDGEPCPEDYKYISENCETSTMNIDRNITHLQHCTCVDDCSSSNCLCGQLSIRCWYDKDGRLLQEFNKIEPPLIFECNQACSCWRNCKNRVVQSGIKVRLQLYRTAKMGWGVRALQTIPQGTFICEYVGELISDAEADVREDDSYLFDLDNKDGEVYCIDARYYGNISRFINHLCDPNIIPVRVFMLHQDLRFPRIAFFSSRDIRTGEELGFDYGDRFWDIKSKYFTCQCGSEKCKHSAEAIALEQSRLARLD
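Using a bead-based AlphaScreen, monomethylated H3K9 product from 2 h room-temperature reactions (G9a 20 nM, peptide 500 nM, SAM 20 uM) was detected with 0.5 ug/mL rabbit anti-H3K9me1 antibody.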
VDR inhibitor = vitamin D3 receptor (human) inhibition. 400,000 tested, 0.93% active. AID 504847. VDR-SRC2-3 peptide fluorescence polarization, 2 h. P11473. Potency, µM, usual class: inhibitors
Target sequence (P11473 whole entry, looked up): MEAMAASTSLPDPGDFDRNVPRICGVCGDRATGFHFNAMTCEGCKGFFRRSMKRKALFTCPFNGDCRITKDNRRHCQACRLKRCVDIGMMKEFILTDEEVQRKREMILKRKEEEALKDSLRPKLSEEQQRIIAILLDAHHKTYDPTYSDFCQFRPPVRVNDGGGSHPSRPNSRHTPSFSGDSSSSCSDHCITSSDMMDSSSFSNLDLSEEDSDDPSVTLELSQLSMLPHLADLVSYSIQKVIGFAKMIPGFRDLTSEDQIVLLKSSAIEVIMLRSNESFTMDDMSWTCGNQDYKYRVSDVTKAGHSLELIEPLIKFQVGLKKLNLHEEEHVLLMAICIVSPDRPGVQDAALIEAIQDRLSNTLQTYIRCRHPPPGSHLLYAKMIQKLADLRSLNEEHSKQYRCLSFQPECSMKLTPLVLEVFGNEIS
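The screen uses fluorescence polarization to detect compounds that interfere with recruitment of the SRC2-3 coactivator peptide to VDR; plates are read after 2 h at room temperature.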
ALOX12 inh = blocks human arachidonate 12S-lipoxygenase; P18054; purified 12hLO, xylenol orange hydroperoxide absorbance; Potency, µM (titrated, usually from 108 µM), usual class: inhibitors; 580,000 tested, 1.1% active; AID 1671190
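Hydroperoxide product was detected by ferrous iron/xylenol orange as the 573 to 405 nm absorbance ratio. Arachidonic acid at 40 uM (final) was turned over for 30 min at room temperature by 150 nM human 12hLO, pH 7.0 Hepes buffer, after 15 min compound preincubation.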
Numbers stand for hits; - = inactive; ? = inconclusive; . = not tested or not shown; [ ] = remark or other dose. Calls follow the shape of the dose curve; as a rule, active = well fitted curve in the direction sought with a large enough effect; inconclusive = small, poorly fitted or top-dose-only effect, or another doubt; inactive = no such curve, though single readings can be large; an effect the other way counts as inactive or inconclusive.

SMILES | Sfp PPTase inh | GRP78 ERSR act | G9a inh | VDR inhibitor | ALOX12 inh
Cc1oc2cc(OC(=O)C3CC3)ccc2c(=O)c1-c1ccc(Cl)cc1 | . | . | . | . | -
CCOc1ccc(CN2CCNC(=O)C2CC(=O)N(C)Cc2nonc2C)cc1 (configuration not stated) | - | - | 50µM | - | -
CCc1nccn1S(=O)(=O)c1ccc(C)c(C)c1 | - | - | 45µM | - | -
CN1CCN(c2nc3ccccc3nc2C(C#N)S(=O)(=O)c2ccccc2)CC1 (configuration not stated) | - | - | . | - | -
O=[N+]([O-])c1ccc(OCc2n[nH]c(=S)n2-c2ccccc2)cc1 | - | - | 3.5µM | - | ?
CSc1ccccc1C(=O)NCC(c1ccco1)N(C)C (configuration not stated) | - | - | 40µM | - | -
COc1ccc(Cl)cc1NC(=O)c1ccc2c(SCC(=O)O)c3c(nc2c1)CCCC3 | - | - | 50.1µM | ? | -
COc1ccc(C2C(C#N)=C(N)Oc3cc(O)ccc32)cc1Cl (configuration not stated) | - | - | ? | - | 31.6µM
Cc1cc2c(cc1C)NC(CC(=O)Nc1cccc(C)c1C)C(=O)N2 (configuration not stated) | . | - | - | - | -
O=C(NC1(C(F)(F)F)Oc2ccccc2O1)N1CCCC1 | - | - | 6.3µM | - | ?
CN(C)c1ccc(C=NCCCCCCN=Cc2ccc(N(C)C)cc2)cc1 | . | . | . | . | -
CN(C)c1ccc(/C=N/Nc2ccc(-n3ccnc3)nn2)cc1 | 44.7µM | - | ? | - | -
COc1ccc(CNC(=O)[C@@H]2Cc3c[nH]c4cccc(c34)[C@H](CC(C)C)N2)cc1 | . | . | . | . | -
CCC(C)Sc1nc2c(c(=O)[nH]c(=O)n2C)n1Cc1ccccc1Cl (configuration not stated) | - | - | 25µM | - | -
CN1c2ccsc2/C(=N/NC(=O)c2c(F)cccc2F)CS1(=O)=O | - | - | - | - | -
COc1ccc2[nH]cc(CCNc3ccnc(-c4ccc5c(c4)OCO5)n3)c2c1 | ? | - | -[0.501 µM] | - | 45µM
CCC(CC)NC(=O)C(C)c1ccc2cc(OC)ccc2c1 (configuration not stated) | . | . | . | . | -
COc1ccc2cc(C(=O)N3CCN(c4ccccc4OC)CC3)[nH]c2c1 | - | - | ? | - | 15.8µM
O=C(CC(=O)N/N=C/c1ccccc1[N+](=O)[O-])N/N=C/c1ccccc1[N+](=O)[O-] | . | . | . | . | -
COc1cccc(C2=NN(S(=O)(=O)c3ccccc3)C(c3ccc4nccnc4c3)C2)c1 (configuration not stated) | . | . | . | . | -
COc1ccc(OCCN(C)Cc2c(O)ccc3ccccc23)cc1 | - | - | 7.1µM | ? | ?
COc1ccc(Oc2c(C)oc3cc(OCC(=O)NCc4ccco4)ccc3c2=O)cc1 | . | . | . | . | -
O=C(O)C1Nc2c(Cl)cc(Cl)cc2C2C=CCC12 (configuration not stated) | ? | - | . | ? | .
COc1ccccc1C1/C(=C(/O)c2ccccc2)C(=O)C(=O)N1CC(C)O (configuration not stated) | - | - | ? | - | 3.5µM
N#Cc1c(-c2ccccc2)cc(C2CC2)nc1SCC(=O)c1cccs1 | - | - | - | - | -
SMILES | Sfp PPTase inh | GRP78 ERSR act | G9a inh | VDR inhibitor | ALOX12 inh
CCOc1cccc(=O)c2c(C)n(Cc3ccco3)c(C)c12 | 40µM | - | ? | - | ?
CCOc1cc2[nH]c(=O)n(CCCN3CCN(c4ccc(OC)cc4)CC3)c(=O)c2cc1OCC | - | - | 10µM | - | -
C/C(=N\Nc1nc2ccccc2c(=O)n1O)c1ccco1 | 79µM | - | 79µM | - | -
COCCN(CCOC)S(=O)(=O)c1ccc(C(=O)Nc2nnc(CSC)o2)cc1 | ? | - | ? | - | -
Cn1c(N)c(C(=O)Nc2ccc3ccccc3c2)sc1=S | 14µM | - | 7.1µM | - | ?
COc1cc([N+](=O)[O-])ccc1NC(=O)NNC(=O)c1sccc1C | - | - | 71µM | - | -
Cc1nc(SCc2ccc(C(=O)O)cc2)c2c(C)c(C)sc2n1 | - | - | - | - | -
CCOc1cc2[nH]c(=O)n(CCCCC(=O)N3CCN(c4ccc(OC)cc4)CC3)c(=O)c2cc1OCC | . | - | - | - | -
CCOC(=O)c1c(NC(=O)c2ccncc2)sc(C)c1C | 22µM | - | 16µM | - | ?
Cc1cc(/C=C2\SC(=S)NC2=O)c(C)n1-c1ccccc1 | - | - | 45µM | - | ?
CCCCCCCCCc1conc1C(=O)/C=C/c1oc2c(c1C)CCC(C)C2 (configuration not stated) | . | . | . | . | 40µM
CCN1/C(=C/c2cc[n+](C)cc2)C=Cc2cc(C)ccc21 | ? | - | 2.2µM | - | ?
Cc1cc(NC(=S)Nc2cccnc2)ccc1Br | - | - | 39.8µM | - | -
OCCN(Cc1ccccc1)CC(O)COc1ccc(-c2ccccc2)cc1 (configuration not stated) | 50µM | - | -[12.7 µM] | - | ?
CN(C)c1cccc2c(S(=O)(=O)Nc3ccccn3)cccc12 | - | - | -[12.7 µM] | - | -
COc1ccc(CN=C(C#N)C2=C(O)c3ccccc3C2=O)cc1 | - | - | 35µM | - | ?
CC(C)(C)c1ccc(-c2n[nH]c(=S)n2CC2CCCO2)cc1 (configuration not stated) | - | - | 7.94µM | - | ?
C#CCN1CCN(c2ccc(C#N)cc2F)CC1 | . | . | . | . | -
Cc1ccc(-c2csc3nc(C)n(-n4cccc4)c(=O)c23)o1 | 56µM | - | ? | - | -
O=[N+]([O-])c1cc(C(F)(F)F)cc([N+](=O)[O-])c1Sc1n[nH]c(C(F)(F)F)n1 | 56µM | - | . | 28µM | -
CC(C)(/C=N/O)/[N+]([O-])=C/c1ccccc1 | - | - | 50.1µM | - | ?
Cn1c(C(=O)NCc2ccc3c(c2)OCO3)cc2sccc21 | - | - | ? | - | -
Cc1ccc2nc(N(CCN(C)C)C(=O)c3ccc4c(c3)OCCO4)sc2c1 | - | - | 44.7µM | - | ?
Cc1cc(C)cc(C2(CNC(=O)C3CC4(CCNCC4)CN3)CCCC2)c1 (configuration not stated) | . | . | . | . | -
Cc1sc2nc(CSCC(=O)N(C)CC(=O)Nc3ccc(F)cc3)[nH]c(=O)c2c1C | . | - | 50µM | ? | -
SMILES | Sfp PPTase inh | GRP78 ERSR act | G9a inh | VDR inhibitor | ALOX12 inh
CC1CCCCN1C(=O)CSc1nnc(-c2ccccc2O)o1 (configuration not stated) | - | - | ? | - | ?
COC(=O)C(C)Oc1ccc2c(=O)c(-c3ccccc3OC)c(C(F)(F)F)oc2c1 (configuration not stated) | . | . | . | . | -
O=C(Nc1ccccc1C(=O)O)C1=NN=CC1 | - | - | 50µM | - | -
CNC(=O)NC(=O)C(C)Sc1ccc2ccccc2n1 (configuration not stated) | . | . | . | . | -
COc1ccc(-c2nn(-c3ccccc3)cc2/C=N/Nc2cccc(C(=O)O)c2)cc1 | - | - | 22µM | - | -
O=c1c2nnn(Cc3ccc(Cl)cc3)c2ncn1Cc1ccc(F)cc1 | - | - | - | - | -
O=C(NN1C(=O)/C(=C/c2ccc(O)c([N+](=O)[O-])c2)SC1=S)c1ccccc1Cl | - | - | 14µM | - | ?
CC(C)CCNC(=O)N1CCC(OC2CCN(Cc3ccccc3)CC2)CC1 | . | . | . | . | -
COc1ccc(N2CCN(Cc3nc4c(c(=O)[nH]c(=O)n4C)n3Cc3ccccc3F)CC2)cc1 | . | - | - | - | ?

High-throughput results: PubChem BioAssay, National Center for Advancing Translational Sciences (NCATS)
